TGFb SMAD3 inh – blocks TGF-b signaling; Potency, µM (doses to about 46.1 µM), without a hit: at the top dose activity, negative = inhibition, most hits filed as inhibitors; HepG2 CAGA-GFP TGF-b/SMAD3 reporter, GFP fluorescence, 18 h; TGF-beta stimulated, 500 pg/mL final; AID 588855; 410,000 compounds, 1.2% hits; further: potency means the concentration at half of the fitted maximal effect; on the % scale 0 is the no-effect control and ±100 the full control effect; nearly all actives have a fitted effect of over 65% in size
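First, reporter cells (HEPG2 CAGA-GFP) rested 2 h at 37 degrees C. Next, compounds were pinned in and TGF-beta added to 500 pg/mL final. After 18 h, GFP was imaged per cell and summed per well.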
ATXN2 expr inh – inhibitors of ATXN2 expression | 360,000 compounds, 0.72% hits | Potency, µM (doses to about 57 µM), inactives show top-dose activity change, negative = inhibition, usual class: inhibitors | HEK-293 ATXN2-luciferase reporter, luminescence, 24 h; further: potency means the concentration at half of the fitted maximal effect; on the % scale 0 is the no-effect control and ±100 the full control effect; nearly all actives have a fitted effect of over 55% in size
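ATXN2-luciferase reporter cells (luciferase flanked by upstream and downstream ATXN2 gene portions) were treated 24 h at 37 °C with compounds at up to 57 uM. SteadyGlo luminescence gave expression; GF-AFC fluorescence gave viability.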
DRD3 antagonist – blocks the human D3 dopamine receptor | P35462 | D3R cells, DiscoveRx beta-arrestin luminescence, antagonist mode; hits give low values | max response, negative = inhibition, % | 360,000 compounds, 2.5% hits; in the data active means max response below about -50%; inconclusive means no clear call, values can overlap the other calls; further: on the % scale 0 is the no-effect control and ±100 the full control effect
Target sequence (P35462 whole entry, looked up): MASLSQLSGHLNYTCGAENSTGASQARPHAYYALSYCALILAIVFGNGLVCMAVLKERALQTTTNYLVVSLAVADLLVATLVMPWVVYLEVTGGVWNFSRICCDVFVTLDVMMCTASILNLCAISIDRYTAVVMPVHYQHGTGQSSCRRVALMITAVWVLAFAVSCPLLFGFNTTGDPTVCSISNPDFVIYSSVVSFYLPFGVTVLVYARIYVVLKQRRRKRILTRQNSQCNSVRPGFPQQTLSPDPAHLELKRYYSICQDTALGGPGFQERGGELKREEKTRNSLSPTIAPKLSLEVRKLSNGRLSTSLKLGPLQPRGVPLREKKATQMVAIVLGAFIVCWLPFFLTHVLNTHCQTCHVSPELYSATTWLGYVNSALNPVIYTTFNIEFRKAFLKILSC
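Cells plated overnight at 1500 cells/well, then exposed to library compounds with dopamine controls for 90 minutes at 37 degrees C. DiscoveRx reagent added for 30–60 minutes at room temperature; luminescence read, quantitative HTS format.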
S2 tox – viability counter-screen for ATXN expression inhibitors; S2 cells (HEK-293 line with an ATXN2-luciferase reporter) viability, CellTiter-Fluor protease fluorescence, 24 h; Potency, µM (titrated, usually from 56.7 µM), usual class: cytotoxic; 400,000 compounds, 0.49% hits; AID 651635; further: potency means the concentration at half of the fitted maximal effect; nearly all actives have a fitted effect of over 40% in size
DRD3 agonist – activates the human D3 dopamine receptor | P35462 | D3R DiscoveRx beta-arrestin cells, luminescence, 90 min | max activation, % | 410,000 compounds, 0.58% hits | AID 652048; in the data active means max activation above about 30%; further: 0% is about no effect
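Cells at 1500/well, incubated overnight, then treated with pinned compounds (dopamine as control) for 90 min at 37 degrees C. DiscoveRx reagent added for 30 - 60 minutes at room temperature; luminescence read.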
HepG2 viability – counter-screen for TGF-b inhibitors: cytotoxicity in HepG2 cells; HepG2 CAGA-GFP viability, ATP luminescence, 18 h; Potency, µM (titrated, usually from 46.1 µM), for inactives: top-dose activity change, negative = cytotoxicity, usual class: cytotoxic; 410,000 compounds, 0.76% hits; AID 588856; further: potency means the concentration at half of the fitted maximal effect
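HepG2 CAGA-GFP cells (1000/well, DMEM with 1% FBS) received compound, then TGF-beta at 500 pg/mL final, and were incubated 18 hours at 37 degrees C. Viability was read by CellTiter-Glo luminescence. Media-only wells were set as complete cell-killing and DMSO as no toxicity.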
An asterisk follows results filed as active; i = inactive; ? = inconclusive; · = no result given; [ ] = another dose, or the depositor's remark. The list is not random: actives were taken first. Their share in the collection is about 4.7%. Unless noted, the call rests on the fitted dose curve; in most records, active means well fitted curve in the direction sought with a large enough effect; inconclusive means small, poorly fitted or top-dose-only effect, or another doubt; inactive means no such curve, though single readings can be large; an effect the other way counts as inactive or inconclusive.

SMILES | TGFb SMAD3 inh | ATXN2 expr inh | DRD3 antagonist | S2 tox | DRD3 agonist | HepG2 viability
COC(=O)c1ccc(NC(=O)C(=O)c2c[nH]c3ccccc23)cc1 | 14.5% | · | 23.0 | i | 0.6 | -3.2%
OCCN1CCN(CCCN2c3ccccc3CCc3ccccc32)CC1 | -1.3% | · | -124.6* | i | -4.2 | -19.4%
Cc1ccc(/C=N/N2CCN(Cc3ccc(C)cc3)CC2)cc1 | -13.3% | 0.7% | -6.0 | i | -20.8 | -24.4%
CCN1CCN(CCNC(=O)c2ccc(/C=C3\Sc4ccccc4N(Cc4ccccc4F)C3=O)cc2)CC1 | ? | ? | 2.5 | i | -1.6 | 14.1µM*
CC(C)(C)OC(=O)NCCCC[C@H](NC(=O)c1[nH]cnc1C(=O)Nc1ccccc1)C(=O)OC(C)(C)C | ? | ? | 22.1 | ? | -8.0 | -55.9%
O=C(NCCN1Cc2ccccc2OC(c2ccsc2)C1)c1ccc2[nH]ccc2c1 (configuration not stated) | · | · | · | i | · | ·
CCOC(=O)CN1C(c2ccc(O)cc2)Nc2ccc(Br)cc2C1c1ccccc1 (configuration not stated) | ? | ? | 5.8 | 20µM* | -1.0 | -95.8%
CCOc1cccc(C(=O)Nc2cccc(-c3nnc(-c4ccccc4)o3)c2)c1 | -6.2% | -29.6% | 51.1 | ? | 38.6* | -0.7%
CCC1Nc2ncnc(N3CCN(c4ccccc4)CC3)c2N(Cc2ccc(OC)cc2)C1=O (configuration not stated) | -22.2% | 4.6% | -148.7* | i | -56.4 | -5.6%
Cc1cc(Nc2ccc(Cl)cc2)nc(NCc2ccccc2)n1 | ? | ? | -29.7 | ? | -6.6 | 11.2µM*
CC(C)=CCC/C(C)=C/CC/C(C)=C/CCC(=O)OC/C=C(\C)CCC=C(C)C | · | 6.3% | · | i | 5.3 | ·
CC(C)CNC(=O)C1(C)CCCN1C(=O)c1ccncc1 (configuration not stated) | 1.6% | 4.7% | 4.0 | i | 88.6* | 7.0%
Cc1nc(NC(=O)/C=C/c2ccccc2)n[nH]1 | 12.6µM* | 3.8%[11.3 µM] | -25.8 | i | -2.8 | 15.8%
Cc1cc(=O)[nH]c(SCC(=O)Nc2nc(-c3ccccc3)c(-c3ccccc3)o2)n1 | -33.7% | 8.2% | -3.8 | i | -8.0 | -1.6%
COc1cc(OC)c(NC(=O)c2cn(C3CCCC3)c(=O)c3c2c2ccccc2n3C)cc1Cl | -26.5% | · | · | · | 5.5 | -4.6%
Clc1cccc(OCCN2CCNCC2)c1 | 21.9% | · | -20.6 | i | 26.4 | 16.9%
COc1ccc(C(=O)Nc2ncnc3nc[nH]c23)cc1 | -4.3% | · | · | · | · | 4.9%
O=C(Cc1c[nH]c2ccccc12)N1CCC(n2c(C3CCCO3)nc3cc(C(F)(F)F)ccc32)CC1 (configuration not stated) | · | · | · | i | · | ·
CC(C)C[C@H](NC(=O)c1nc[nH]c1C(=O)NCC(=O)OCc1ccccc1)C(=O)OCc1ccccc1 | ? | -24.5% | 73.9 | i | 0.1 | -12.1%
COc1cc(/C=N/Nc2nncn2/N=C/c2ccc(O)c(OC)c2)ccc1O | 4.2% | -18.8% | 10.3 | i | 9.3 | 10µM*
CC1(Cc2ccccc2Cl)C(=O)Nc2ccc(OC(F)(F)F)cc21 (configuration not stated) | 11.2µM* | ? | -1.0 | ? | 3.1 | -90.4%
COC(=O)c1cc(OC)c(OC)cc1NC(=O)Cn1nnc(-c2ccccc2Cl)n1 | -3.6% | -13.0% | 6.4 | i | 51.9* | 1.5%
CN(C)CCNc1ccc(CO)c2oc3ccc(O)cc3c(=O)c12 | ? | 21.2µM* | 0.0 | 26.7µM* | -10.2 | -27.2%
Nc1nc2c(nc(N3CCOCC3)n2COCCO)c(=O)[nH]1 | 7.9% | · | · | · | · | -5.5%
COc1ccc(-c2c(-c3ccsc3)oc(=O)c3cc(OC)c(OC)cc23)cc1 | 2.6% | 26.0% | 60.7 | i | 39.2* | 1.1%

Compound activity as filed in PubChem BioAssay.
